In the supplement of paper PMC7393113:
Counter-ions that a name gives are not always drawn. ± gives the standard deviation of the averaged measurements.

Test system: iBMDM (immortalised mouse bone-marrow-derived macrophages), LPS-stimulated
Assay: mitochondrial superoxide (MitoSOX fluorescence) fold increase over unstimulated control; higher = more LPS-induced mitochondrial ROS (less inhibition)
Settings: inhibitor concentration: 500 nM, LPS: 100 ng/ml
Method in brief: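 Immortalised mouse bone-marrow-derived macrophages were seeded in triplicate in black 96-well plates and moved to phenol-red-free 1% FCS/DMEM for 20 h. They were pretreated 30 min with kinase inhibitors (500 nM), loaded with 1 μM MitoSox for 10 min, then given LPS (100 ng/ml). Fluorescence (excitation/emission 510/580 nm, ClarioStar plate reader) was read every 60 min for 4 h. Mitochondrial superoxide is fold induction over untreated control macrophages, averaged over three replicates.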

SMILES: CCc1nc(-c2cccc(C)c2)c(-c2ccnc(NC(=O)c3ccccc3)c2)s1
- mitochondrial superoxide (time after LPS: 1 h): 1.17 ± 0.028
- mitochondrial superoxide (time after LPS: 2 h): 1.17 ± 0.022
- mitochondrial superoxide (time after LPS: 4 h): 1.18 ± 0.04

SMILES: CS(=O)(=O)N1CCc2c(-c3cnc(N)nc3)nc(N3CCOCC3)nc21
- mitochondrial superoxide (time after LPS: 1 h): 1.31 ± 0.047
- mitochondrial superoxide (time after LPS: 2 h): 1.48 ± 0.024
- mitochondrial superoxide (time after LPS: 4 h): 1.55 ± 0.025

SMILES: O=C1C(c2c(O)[nH]c3ccccc23)=Nc2ccccc21 [Indirubin]
- mitochondrial superoxide (time after LPS: 1 h): 1.22 ± 0.026
- mitochondrial superoxide (time after LPS: 2 h): 1.34 ± 0.073
- mitochondrial superoxide (time after LPS: 4 h): 1.42 ± 0.048

SMILES: CN1CC[C@H](c2c(O)cc(O)c3c(=O)cc(-c4ccccc4Cl)oc23)[C@H](O)C1 [Flavopiridol HCl]
- mitochondrial superoxide (time after LPS: 1 h): 1.31 ± 0.077
- mitochondrial superoxide (time after LPS: 2 h): 1.48 ± 0.088
- mitochondrial superoxide (time after LPS: 4 h): 1.71 ± 0.06

SMILES: COc1ccc(-c2nc(N3CCOCC3)c3sc(CN(C)c4ncc(C(=O)NO)cn4)cc3n2)cn1
- mitochondrial superoxide (time after LPS: 1 h): 1.31 ± 0.095
- mitochondrial superoxide (time after LPS: 2 h): 1.52 ± 0.1
- mitochondrial superoxide (time after LPS: 4 h): 1.77 ± 0.17

SMILES: Cc1c(C(=O)N2CCOc3ccc(-c4ccc(N)nc4)cc3C2)ccc(S(C)(=O)=O)c1F
- mitochondrial superoxide (time after LPS: 1 h): 1.112 ± 0.0078
- mitochondrial superoxide (time after LPS: 2 h): 1.25 ± 0.064
- mitochondrial superoxide (time after LPS: 4 h): 1.32 ± 0.059

SMILES: CC(C)N(CCC(=O)c1ccc2ccccc2c1)Cc1ccccc1
- mitochondrial superoxide (time after LPS: 1 h): 1.31 ± 0.017
- mitochondrial superoxide (time after LPS: 2 h): 1.44 ± 0.11
- mitochondrial superoxide (time after LPS: 4 h): 1.69 ± 0.02

SMILES: Cc1ccc([N+](=O)[O-])cc1S(=O)(=O)N(C)/N=C/c1cnc2ccc(Br)cn12
- mitochondrial superoxide (time after LPS: 1 h): 1.17 ± 0.09
- mitochondrial superoxide (time after LPS: 2 h): 1.17 ± 0.015
- mitochondrial superoxide (time after LPS: 4 h): 1.21 ± 0.027

SMILES: Cn1cc(C2=C(c3ccc(Cl)cc3Cl)C(=O)NC2=O)c2ccccc21
- mitochondrial superoxide (time after LPS: 1 h): 1.46 ± 0.18
- mitochondrial superoxide (time after LPS: 2 h): 1.56 ± 0.22
- mitochondrial superoxide (time after LPS: 4 h): 1.68 ± 0.29

SMILES: CCC(=O)Nc1cccc(Oc2nc(Nc3ccc(N4CCN(C)CC4)cc3OC)ncc2Cl)c1
- mitochondrial superoxide (time after LPS: 1 h): 1.39 ± 0.084
- mitochondrial superoxide (time after LPS: 2 h): 1.51 ± 0.091
- mitochondrial superoxide (time after LPS: 4 h): 1.79 ± 0.061

SMILES: CS(=O)(=O)CCNCc1ccc(-c2ccc3ncnc(Nc4ccc(OCc5cccc(F)c5)c(Cl)c4)c3c2)o1
- mitochondrial superoxide (time after LPS: 1 h): 1.6 ± 0.073
- mitochondrial superoxide (time after LPS: 2 h): 1.72 ± 0.07
- mitochondrial superoxide (time after LPS: 4 h): 1.89 ± 0.18

SMILES: N#CC(=Cc1ccc(O)c(O)c1)C(=O)NCc1ccccc1 [AG-490 (Tyrphostin B42)]
- mitochondrial superoxide (time after LPS: 1 h): 1.35 ± 0.052
- mitochondrial superoxide (time after LPS: 2 h): 1.36 ± 0.041
- mitochondrial superoxide (time after LPS: 4 h): 1.44 ± 0.097

SMILES: Cn1c(=O)n(-c2ccc(C(C)(C)C#N)cc2)c2c3cc(-c4cnc5ccccc5c4)ccc3ncc21 [BEZ235 (NVP-BEZ235, Dactolisib)]
- mitochondrial superoxide (time after LPS: 1 h): 1.47 ± 0.087
- mitochondrial superoxide (time after LPS: 2 h): 1.47 ± 0.084
- mitochondrial superoxide (time after LPS: 4 h): 1.61 ± 0.076

SMILES: Oc1cc(O)cc(/C=C/c2ccc(O)c(O)c2)c1 [Piceatannol]
- mitochondrial superoxide (time after LPS: 1 h): 1.13 ± 0.0055
- mitochondrial superoxide (time after LPS: 2 h): 1.15 ± 0.013
- mitochondrial superoxide (time after LPS: 4 h): 1.23 ± 0.041

SMILES: C[C@@]1(C(=O)Nc2ccc(F)nc2)CCCN1c1nc(Nc2cc(C3CC3)n[nH]2)c2cccn2n1
- mitochondrial superoxide (time after LPS: 1 h): 1.38 ± 0.051
- mitochondrial superoxide (time after LPS: 2 h): 1.43 ± 0.06
- mitochondrial superoxide (time after LPS: 4 h): 1.45 ± 0.066

SMILES: CC1=C(C(=O)Nc2cc3cn[nH]c3cc2F)C(c2ccc(C(F)(F)F)cc2)CC(=O)N1 (stereo not given)
- mitochondrial superoxide (time after LPS: 1 h): 1.23 ± 0.085
- mitochondrial superoxide (time after LPS: 2 h): 1.26 ± 0.033
- mitochondrial superoxide (time after LPS: 4 h): 1.35 ± 0.057

SMILES: COc1cc(CCc2cc(NC(=O)c3ccc(N4CC(C)NC(C)C4)cc3)n[nH]2)cc(OC)c1 (stereo not given)
- mitochondrial superoxide (time after LPS: 1 h): 1.26 ± 0.04
- mitochondrial superoxide (time after LPS: 2 h): 1.42 ± 0.032
- mitochondrial superoxide (time after LPS: 4 h): 1.53 ± 0.092

SMILES: NC1(Cc2ccc(Cl)cc2)CCN(c2ncnc3[nH]ccc23)CC1
- mitochondrial superoxide (time after LPS: 1 h): 1.31 ± 0.037
- mitochondrial superoxide (time after LPS: 2 h): 1.43 ± 0.058
- mitochondrial superoxide (time after LPS: 4 h): 1.68 ± 0.021

SMILES: CN1CCN(c2ccc3nc(-c4c(N)c5c(F)cccc5[nH]c4=O)[nH]c3c2)CC1 [Dovitinib (TKI-258, CHIR-258)]
- mitochondrial superoxide (time after LPS: 1 h): 1.62 ± 0.087
- mitochondrial superoxide (time after LPS: 2 h): 1.7 ± 0.026
- mitochondrial superoxide (time after LPS: 4 h): 1.91 ± 0.073

SMILES: CNC(=O)c1ccccc1Sc1ccc2c(/C=C/c3ccccn3)n[nH]c2c1 [Axitinib]
- mitochondrial superoxide (time after LPS: 1 h): 1.77 ± 0.17
- mitochondrial superoxide (time after LPS: 2 h): 1.78 ± 0.17
- mitochondrial superoxide (time after LPS: 4 h): 1.8 ± 0.058

SMILES: CN(C[C@@H]1COCCO1)S(=O)(=O)Nc1ccc2ccc3ncc(-c4cnn(C)c4)cc3c(=O)c2c1
- mitochondrial superoxide (time after LPS: 1 h): 1.26 ± 0.029
- mitochondrial superoxide (time after LPS: 2 h): 1.51 ± 0.054
- mitochondrial superoxide (time after LPS: 4 h): 1.76 ± 0.048

SMILES: NCC(=O)Nc1ccc(-n2nc(C(F)(F)F)cc2-c2ccc3c(ccc4ccccc43)c2)cc1
- mitochondrial superoxide (time after LPS: 1 h): 1.414 ± 0.012
- mitochondrial superoxide (time after LPS: 2 h): 1.41 ± 0.031
- mitochondrial superoxide (time after LPS: 4 h): 1.49 ± 0.087

SMILES: Cc1cc(Nc2ncnc3ccc(-c4ccc(CNCCS(C)(=O)=O)o4)cc23)ccc1Oc1ccn2ncnc2c1 [HER2-Inhibitor-1]
- mitochondrial superoxide (time after LPS: 1 h): 1.26 ± 0.072
- mitochondrial superoxide (time after LPS: 2 h): 1.34 ± 0.074
- mitochondrial superoxide (time after LPS: 4 h): 1.57 ± 0.063

SMILES: COc1cc2c(N3CCN(C(=O)Nc4ccc(OC(C)C)cc4)CC3)ncnc2cc1OCCCN1CCCCC1 [Tandutinib (MLN518)]
- mitochondrial superoxide (time after LPS: 1 h): 1.61 ± 0.038
- mitochondrial superoxide (time after LPS: 2 h): 1.77 ± 0.029
- mitochondrial superoxide (time after LPS: 4 h): 1.72 ± 0.062

SMILES: CCN1C(=CC(C)=O)Sc2ccc(OC)cc21
- mitochondrial superoxide (time after LPS: 1 h): 1.417 ± 0.014
- mitochondrial superoxide (time after LPS: 2 h): 1.44 ± 0.089
- mitochondrial superoxide (time after LPS: 4 h): 1.63 ± 0.1

SMILES: C=CC(=O)Nc1cccc(Nc2nc(Nc3ccc(N4CCN(C(C)=O)CC4)cc3OC)ncc2C(F)(F)F)c1
- mitochondrial superoxide (time after LPS: 1 h): 1.49 ± 0.069
- mitochondrial superoxide (time after LPS: 2 h): 1.49 ± 0.063
- mitochondrial superoxide (time after LPS: 4 h): 1.65 ± 0.12

SMILES: CN(C)Cc1cccc(N=C(c2ccccc2)c2c(O)[nH]c3cc(C(=O)N(C)C)ccc23)c1
- mitochondrial superoxide (time after LPS: 1 h): 1.11 ± 0.069
- mitochondrial superoxide (time after LPS: 2 h): 1.141 ± 0.011
- mitochondrial superoxide (time after LPS: 4 h): 1.31 ± 0.037

SMILES: Cc1[nH]c(/C=C2\C(=O)Nc3ccc(S(=O)(=O)Cc4c(Cl)cccc4Cl)cc32)c(C)c1C(=O)N1CCC[C@@H]1CN1CCCC1
- mitochondrial superoxide (time after LPS: 1 h): 1.56 ± 0.039
- mitochondrial superoxide (time after LPS: 2 h): 1.61 ± 0.027
- mitochondrial superoxide (time after LPS: 4 h): 1.77 ± 0.028

SMILES: Cc1ccc(S(=O)(=O)C=CC#N)cc1
- mitochondrial superoxide (time after LPS: 1 h): 1.19 ± 0.044
- mitochondrial superoxide (time after LPS: 2 h): 1.19 ± 0.073
- mitochondrial superoxide (time after LPS: 4 h): 1.34 ± 0.095

SMILES: COc1ccc(-c2cc3c(C)nc(N)nc3n([C@H]3CC[C@H](OCCO)CC3)c2=O)cn1
- mitochondrial superoxide (time after LPS: 1 h): 1.37 ± 0.058
- mitochondrial superoxide (time after LPS: 2 h): 1.53 ± 0.056
- mitochondrial superoxide (time after LPS: 4 h): 1.74 ± 0.049

SMILES: NC(=O)Nc1cc(-c2cccc(F)c2)sc1C(=O)N[C@H]1CCCNC1
- mitochondrial superoxide (time after LPS: 1 h): 1.08 ± 0.056
- mitochondrial superoxide (time after LPS: 2 h): 1.11 ± 0.028
- mitochondrial superoxide (time after LPS: 4 h): 1.25 ± 0.1

SMILES: C#Cc1cccc(Nc2ncnc3cc(OC)c(OCCCCCCC(=O)NO)cc23)c1
- mitochondrial superoxide (time after LPS: 1 h): 1.189 ± 0.011
- mitochondrial superoxide (time after LPS: 2 h): 1.2 ± 0.047
- mitochondrial superoxide (time after LPS: 4 h): 1.22 ± 0.051

SMILES: CN(C)Cc1cccc(N=C(c2ccccc2)c2c(O)[nH]c3cc(C(N)=O)ccc23)c1
- mitochondrial superoxide (time after LPS: 1 h): 1.15 ± 0.031
- mitochondrial superoxide (time after LPS: 2 h): 1.15 ± 0.052
- mitochondrial superoxide (time after LPS: 4 h): 1.26 ± 0.07

SMILES: Cc1ccc(C(=O)Nc2ccc(CN3CCN(C)CC3)c(C(F)(F)F)c2)cc1C#Cc1cnc2[nH]ncc2c1
- mitochondrial superoxide (time after LPS: 1 h): 1.42 ± 0.049
- mitochondrial superoxide (time after LPS: 2 h): 1.53 ± 0.032
- mitochondrial superoxide (time after LPS: 4 h): 1.75 ± 0.062

SMILES: Cc1cnc(Nc2ccc(OCCN3CCCC3)cc2)nc1Nc1cccc(S(=O)(=O)NC(C)(C)C)c1
- mitochondrial superoxide (time after LPS: 1 h): 1.18 ± 0.14
- mitochondrial superoxide (time after LPS: 2 h): 1.33 ± 0.21
- mitochondrial superoxide (time after LPS: 4 h): 1.42 ± 0.22
